# Columns and labels:
# Experiment in all cases: SPOT peptide array binding signal intensity (averaged, normalized) (arbitrary units (background-subtracted, floor 0; scale differs between SH3 domains)); higher = stronger binding of the SH3 domain to the peptide
# [1] = target: CaNbp2
# How it was run: (§1)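 To measure binding, SH3 domains from four yeast species were fused to GST, expressed in E. coli BL21(DE3) and purified on glutathione Sepharose. Each domain was incubated at 10 μg/ml overnight at 4°C on cellulose membranes with synthetic 15-mer peptides whose cysteines were replaced by serines. Anti-GST antibody, an HRP anti-mouse secondary and luminol were used for detection, and images were quantified with Genespotter. Reported binding signal is normalized, background-subtracted spot intensity averaged over replicates, in arbitrary units that differ between domains.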
# [2] = target: CaRvs167
# How it was run: as §1
# [3] = target: CaRvs167-3
# How it was run: as §1
# [4] = target: CaSho1
# How it was run: as §1
# [5] = target: CaSla1-D1-D2
# How it was run: as §1
# [6] = target: CaSla1-D3
# How it was run: as §1
# [7] = target: ScAbp1
# How it was run: as §1
# [8] = target: ScBbc1
# How it was run: as §1
# [9] = target: ScBem1-D1
# How it was run: as §1
# [10] = target: ScBzz1-D1
# How it was run: as §1
# [11] = target: ScBzz1-D2
# How it was run: as §1
# [12] = target: ScCyk3
# How it was run: as §1
# [13] = target: ScFus1
# How it was run: as §1
# [14] = target: ScHof1
# How it was run: as §1
# [15] = target: ScHse1
# How it was run: as §1
# [16] = target: ScLsb1
# How it was run: as §1
# [17] = target: ScLsb2
# How it was run: as §1
# [18] = target: ScLsb3
# How it was run: as §1
# [19] = target: ScLsb4
# How it was run: as §1
# [20] = target: ScMyo3
# How it was run: as §1
# [21] = target: ScMyo5
# How it was run: as §1
# [22] = target: ScNbp2
# How it was run: as §1
# [23] = target: ScPex13
# How it was run: as §1
# [24] = target: ScRvs167
# How it was run: as §1
# [25] = target: ScSho1
# How it was run: as §1
# [26] = target: ScSla1-D1-D2
# How it was run: as §1
# [27] = target: ScSla1-D3
# How it was run: as §1
# [28] = target: SpAbp1-D1
# How it was run: as §1
# [29] = target: SpBbc1
# How it was run: as §1
# [30] = target: SpBzz1-D1
# How it was run: as §1
# [31] = target: SpBzz1-D2
# How it was run: as §1
# [32] = target: SpCyk3
# How it was run: as §1
# [33] = target: SpHof1
# How it was run: as §1
# [34] = target: SpHof1-2
# How it was run: as §1
# [35] = target: SpHof1-3
# How it was run: as §1
# [36] = target: SpHse1
# How it was run: as §1
# [37] = target: SpLsb1
# How it was run: as §1
# [38] = target: SpLsb4
# How it was run: as §1
# [39] = target: SpMyo1
# How it was run: as §1
# [40] = target: SpNbp2
# How it was run: as §1
# [41] = target: SpPex13
# How it was run: as §1
# [42] = target: SpRvs167
# How it was run: as §1
# [43] = target: SpSla1-D1-D2
# How it was run: as §1
# [44] = target: SpSla1-D3
# How it was run: as §1
# [45] = target: AgAbp1
# How it was run: as §1
# [46] = target: AgBbc1
# How it was run: as §1
# [47] = target: AgBem1-D1
# How it was run: as §1
# [48] = target: AgBzz1-D1
# How it was run: as §1
# [49] = target: AgBzz1-D2
# How it was run: as §1
# [50] = target: AgCyk3
# How it was run: as §1
# [51] = target: AgFus1
# How it was run: as §1
# [52] = target: AgHof1
# How it was run: as §1
# [53] = target: AgHse1
# How it was run: as §1
# [54] = target: AgLsb1
# How it was run: as §1
# [55] = target: AgLsb4
# How it was run: as §1
# [56] = target: AgMyo5
# How it was run: as §1
# [57] = target: AgNbp2
# How it was run: as §1
# [58] = target: AgRvs167
# How it was run: as §1
# [59] = target: AgSho1
# How it was run: as §1
# [60] = target: AgSla1-D1-D2
# How it was run: as §1
# [61] = target: AgSla1-D3
# How it was run: as §1
# [62] = target: CaAbp1-D1
# How it was run: as §1
# [63] = target: CaAbp1-D2
# How it was run: as §1
# [64] = target: CaBbc1
# How it was run: as §1
# [65] = target: CaBem1-D1
# How it was run: as §1
# [66] = target: CaBzz1-D1
# How it was run: as §1
# [67] = target: CaBzz1-D2
# How it was run: as §1
# [68] = target: CaCyk3
# How it was run: as §1
# [69] = target: CaFus1
# How it was run: as §1
# [70] = target: CaHof1
# How it was run: as §1
# [71] = target: CaHse1
# How it was run: as §1
# [72] = target: CaLsb1
# How it was run: as §1
# [73] = target: CaLsb4
# How it was run: as §1
# [74] = target: CaMyo5
# How it was run: as §1
binder,measurement,setting,value
VQQDSLPKLPFRSWG,SPOT peptide array binding signal intensity,[1],14.5
same,SPOT peptide array binding signal intensity,[2],1260
same,SPOT peptide array binding signal intensity,[3],8.5
same,SPOT peptide array binding signal intensity,[4],27
same,SPOT peptide array binding signal intensity,[5],14
same,SPOT peptide array binding signal intensity,[6],1.5
same,SPOT peptide array binding signal intensity,[7],6.5
same,SPOT peptide array binding signal intensity,[8],3.75
same,SPOT peptide array binding signal intensity,[9],0.5
same,SPOT peptide array binding signal intensity,[10],≤ 0
same,SPOT peptide array binding signal intensity,[11],8
same,SPOT peptide array binding signal intensity,[12],2
same,SPOT peptide array binding signal intensity,[13],≤ 0
same,SPOT peptide array binding signal intensity,[14],178
same,SPOT peptide array binding signal intensity,[15],25
same,SPOT peptide array binding signal intensity,[16],85.5
same,SPOT peptide array binding signal intensity,[17],38.5
same,SPOT peptide array binding signal intensity,[18],5130
same,SPOT peptide array binding signal intensity,[19],3050
same,SPOT peptide array binding signal intensity,[20],≤ 0
same,SPOT peptide array binding signal intensity,[21],≤ 0
same,SPOT peptide array binding signal intensity,[22],≤ 0
same,SPOT peptide array binding signal intensity,[23],2500
same,SPOT peptide array binding signal intensity,[24],2720
same,SPOT peptide array binding signal intensity,[25],300
same,SPOT peptide array binding signal intensity,[26],3.5
same,SPOT peptide array binding signal intensity,[27],≤ 0
same,SPOT peptide array binding signal intensity,[28],25
same,SPOT peptide array binding signal intensity,[29],5.25
same,SPOT peptide array binding signal intensity,[30],275
same,SPOT peptide array binding signal intensity,[31],1
same,SPOT peptide array binding signal intensity,[32],15.5
same,SPOT peptide array binding signal intensity,[33],11.2
same,SPOT peptide array binding signal intensity,[34],258
same,SPOT peptide array binding signal intensity,[35],865
same,SPOT peptide array binding signal intensity,[36],77.5
same,SPOT peptide array binding signal intensity,[37],3.5
same,SPOT peptide array binding signal intensity,[38],6040
same,SPOT peptide array binding signal intensity,[39],≤ 0
same,SPOT peptide array binding signal intensity,[40],1
same,SPOT peptide array binding signal intensity,[41],5
same,SPOT peptide array binding signal intensity,[42],2610
same,SPOT peptide array binding signal intensity,[43],3.5
same,SPOT peptide array binding signal intensity,[44],≤ 0
MAMRPIPPLPTESEY,SPOT peptide array binding signal intensity,[45],9
same,SPOT peptide array binding signal intensity,[46],8
same,SPOT peptide array binding signal intensity,[47],155
same,SPOT peptide array binding signal intensity,[48],7
same,SPOT peptide array binding signal intensity,[49],≤ 0
same,SPOT peptide array binding signal intensity,[50],13
same,SPOT peptide array binding signal intensity,[51],55.5
same,SPOT peptide array binding signal intensity,[52],87.8
same,SPOT peptide array binding signal intensity,[53],38
same,SPOT peptide array binding signal intensity,[54],230
same,SPOT peptide array binding signal intensity,[55],1930
same,SPOT peptide array binding signal intensity,[56],≤ 0
same,SPOT peptide array binding signal intensity,[57],81
same,SPOT peptide array binding signal intensity,[58],308
same,SPOT peptide array binding signal intensity,[59],353
same,SPOT peptide array binding signal intensity,[60],2
same,SPOT peptide array binding signal intensity,[61],≤ 0
same,SPOT peptide array binding signal intensity,[62],35
same,SPOT peptide array binding signal intensity,[63],79
same,SPOT peptide array binding signal intensity,[64],32
same,SPOT peptide array binding signal intensity,[65],71
same,SPOT peptide array binding signal intensity,[66],54
same,SPOT peptide array binding signal intensity,[67],39
same,SPOT peptide array binding signal intensity,[68],12
same,SPOT peptide array binding signal intensity,[69],226
same,SPOT peptide array binding signal intensity,[70],10
same,SPOT peptide array binding signal intensity,[71],186
same,SPOT peptide array binding signal intensity,[72],11
same,SPOT peptide array binding signal intensity,[73],1410
same,SPOT peptide array binding signal intensity,[74],35.2
same,SPOT peptide array binding signal intensity,[1],628
same,SPOT peptide array binding signal intensity,[2],528
same,SPOT peptide array binding signal intensity,[3],≤ 0
same,SPOT peptide array binding signal intensity,[4],596
same,SPOT peptide array binding signal intensity,[5],128
same,SPOT peptide array binding signal intensity,[6],110
same,SPOT peptide array binding signal intensity,[7],4.5
same,SPOT peptide array binding signal intensity,[8],2
same,SPOT peptide array binding signal intensity,[9],≤ 0
same,SPOT peptide array binding signal intensity,[10],≤ 0
same,SPOT peptide array binding signal intensity,[11],≤ 0
same,SPOT peptide array binding signal intensity,[12],≤ 0
same,SPOT peptide array binding signal intensity,[13],106
same,SPOT peptide array binding signal intensity,[14],304
same,SPOT peptide array binding signal intensity,[15],≤ 0
same,SPOT peptide array binding signal intensity,[16],106
same,SPOT peptide array binding signal intensity,[17],19.5
same,SPOT peptide array binding signal intensity,[18],4040
same,SPOT peptide array binding signal intensity,[19],1070
same,SPOT peptide array binding signal intensity,[20],21.5
same,SPOT peptide array binding signal intensity,[21],3
same,SPOT peptide array binding signal intensity,[22],172
same,SPOT peptide array binding signal intensity,[23],1090
same,SPOT peptide array binding signal intensity,[24],821
same,SPOT peptide array binding signal intensity,[25],543
same,SPOT peptide array binding signal intensity,[26],167
same,SPOT peptide array binding signal intensity,[27],82.2
same,SPOT peptide array binding signal intensity,[28],13
same,SPOT peptide array binding signal intensity,[29],4.75
same,SPOT peptide array binding signal intensity,[30],79.5
same,SPOT peptide array binding signal intensity,[31],17
same,SPOT peptide array binding signal intensity,[32],14
same,SPOT peptide array binding signal intensity,[33],140
same,SPOT peptide array binding signal intensity,[34],110
same,SPOT peptide array binding signal intensity,[35],26.8
same,SPOT peptide array binding signal intensity,[36],66
same,SPOT peptide array binding signal intensity,[37],67.8
same,SPOT peptide array binding signal intensity,[38],2610
same,SPOT peptide array binding signal intensity,[39],309
same,SPOT peptide array binding signal intensity,[40],42.5
same,SPOT peptide array binding signal intensity,[41],72
same,SPOT peptide array binding signal intensity,[42],1130
same,SPOT peptide array binding signal intensity,[43],2
same,SPOT peptide array binding signal intensity,[44],28

# — the supplement of paper PMC4466140
